Bioassay records deposited in PubChem BioAssay by National Center for Advancing Translational Sciences (NCATS).
D3 antag = qHTS of D3 Dopamine Receptor Antagonist: qHTS. 360,000 compounds, 2.5% hits. D3R cells, DiscoveRx beta-arrestin luminescence, antagonist mode; hits give low values. AID 652054, 2013. D(3) dopamine receptor (Homo sapiens), P35462. max response, negative = inhibition, %; in the data active = max response below about -50%; inconclusive = no clear call, values can overlap the other calls
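Cells expressing the human receptor were seeded at 1500 cells/well, incubated overnight at 37 degrees C in 5% CO2, then exposed to library compounds with dopamine controls for 90 minutes at 37 degrees C before luminescent detection.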
DT40 TDP1 CPT = qHTS for Inhibitors of human tyrosyl-DNA phosphodiesterase 1 (TDP1): qHTS in cells in presence of CPT. chicken DT40 Tdp1-/-;hTDP1 cells + 20 nM CPT, ATP luminescence, 48 h. Potency, µM (highest dose often 46.2 µM), most hits filed as inhibitors. 420,000 compounds, 12% hits; note: nearly all actives have a fitted effect of over 55% in size
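Cell growth measured by CellTiter-Glo luminescence after a minimum 48 h, 37 C compound exposure with 20 nM CPT in Tdp1-knockout DT40 cells stably expressing hTDP1, seeded 400/well; qHTS titration format.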
DRD3 agonist = qHTS of D3 Dopamine Receptor Agonist: qHTS; AID 652048, 2013; max activation, %; D3R DiscoveRx beta-arrestin cells, luminescence, 90 min; D(3) dopamine receptor (Homo sapiens), P35462; 410,000 compounds, 0.58% hits; in the data active = max activation above about 30%
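Agonist mode: compounds and dopamine controls were applied to plated cells for 90 min at 37 degrees C after an overnight attachment at 1500 cells/well. Luminescent read-out followed 30 - 60 minutes at room temperature with DiscoveRx detection reagent.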
ClpP mod = qHTS Assay for Activators of ClpP. Potency, µM (top dose mostly 57.5 µM). purified B. subtilis ClpP, FRET peptide cleavage, 20 min. 340,000 compounds, 1.9% hits. ATP-dependent Clp protease proteolytic subunit (Bacillus subtilis (strain 168)), P80244; active = well fitted falling curve with a large enough effect; inconclusive = small, poorly fitted or top-dose-only effect; inactive = no such curve, though single readings can be large or run the other way; note: the source files actives as falling curves though it sought activators and does not explain the sign; nearly all actives have a fitted effect of over 65% in size
Target sequence (P80244 whole entry, looked up): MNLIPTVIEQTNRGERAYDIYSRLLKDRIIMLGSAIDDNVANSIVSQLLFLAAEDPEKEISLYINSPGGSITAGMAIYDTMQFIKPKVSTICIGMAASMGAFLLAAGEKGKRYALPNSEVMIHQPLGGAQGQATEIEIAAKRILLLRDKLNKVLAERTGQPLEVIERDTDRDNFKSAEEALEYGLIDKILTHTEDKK
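ClpP 10 microg/mL final, pH 8 Tris/KCl buffer with BSA, glycerol, Tween-20; compound pinned in; FRET-FV substrate; RT 20 min; Ex320/Em430; ΔFRET vs ADEP 5.8 microM, DMSO, no enzyme.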
DT40 TDP1 no CPT = qHTS for Inhibitors of human tyrosyl-DNA phosphodiesterase 1 (TDP1): qHTS in cells in absence of CPT. DT40 Tdp1-/- hTDP1 cells, no CPT, ATP luminescence, 48 h. Potency, µM (titrated, usually from 46.2 µM), actives largely listed as inhibitors. 420,000 compounds, 15% hits. AID 686978, 2013; note: nearly all actives have a fitted effect of over 55% in size
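Chicken DT40 Tdp1-/- cells stably complemented with human TDP1 were seeded at 400 cells/well with DMSO in place of 20 nM camptothecin. After compound pinning, cells grew at least 48 hr at 37 °C; viability read by CellTiter-Glo luminescence.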
IL1B secr inh = qHTS for Inhibitors of Inflammasome Signaling: IL-1-beta AlphaLISA Primary Screen. THP-1 LPS/ATP IL-1B secretion, AlphaLISA, 16 h; hits give low values. activity change, % at 57.5 µM. 360,000 compounds, 4.7% hits. AID 743279, 2014; in the data active = activity change below about -50%; inconclusive = mostly about -30% to -49%
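Secreted IL-1B measured by AlphaLISA bead assay after 16 h compound exposure of THP-1 cells; compounds (final up to 57.5 uM) added 1 h before LPS (250 ng/mL) and ATP (1.25 mM) stimulation; lower signal means less secretion.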
Each line names hits and unclear results; the compound was inactive in the other large screens; ! = a repeat was not active. The list is not random: actives were taken first. Their share in the collection is about 21%. Unless noted, calls come from the whole dose curve; as a rule, active = well fitted inhibition curve with a large enough effect; inconclusive = small, poorly fitted or top-dose-only effect; inactive = flat fitted curve, though single readings scatter.

Cc1ccsc1/C=C/C1=NCCCN1C	D3 antag -52!
CCOC(=O)C1=C(C)NC2=C(C(=O)c3ccccc32)C1c1cccnc1 (stereo not given)	DT40 TDP1 CPT inconclusive, DT40 TDP1 no CPT inconclusive
Cc1cc(C)c2nc(NNC(=O)c3ccc(S(=O)(=O)N4CC(C)CC(C)C4)cc3)sc2c1 (stereo not given)	DT40 TDP1 CPT 5.8µM, DT40 TDP1 no CPT 5.8µM
CS(=O)(=O)Cc1ccc(C(=O)Nc2cccc(-c3nc4ccccc4[nH]3)c2)cc1	DT40 TDP1 CPT inconclusive, DT40 TDP1 no CPT 13µM (no result: ClpP mod)
O=C(c1ccc2c3c(cccc13)C(=O)N(O)C2=O)N1CCCCC1	DT40 TDP1 CPT 8.2µM, DT40 TDP1 no CPT 7.31µM
O=C(O)c1cccc(N2C(=O)c3cccc4c(Cl)ccc(c34)C2=O)c1	DT40 TDP1 CPT inconclusive, IL1B secr inh -52.0 (no result: ClpP mod)
O=[N+]([O-])c1nn(-c2ccc(Cl)cc2)n(O)c1=NCc1ccncc1	DT40 TDP1 CPT 5.2µM, DT40 TDP1 no CPT 10µM, IL1B secr inh inconclusive
O=C1CCCc2c1[nH]c1ccc(CN3CCCCC3)cc21	D3 antag -54, DT40 TDP1 CPT 16µM, ClpP mod 28µM, DT40 TDP1 no CPT inconclusive, IL1B secr inh -52
COc1ccc(N2CCN(C(=S)Nc3cc(C)ccc3C)CC2)cc1	none
Cc1cnc(CNc2ncnc3ccc(-c4ccccc4CN(C)C)cc23)cn1	DT40 TDP1 no CPT inconclusive (no result: D3 antag, DRD3 agonist, ClpP mod, IL1B secr inh)
CC(C)CN(C(=O)COC(=O)CCC(=O)c1ccc(Cl)cc1)c1c(N)n(Cc2ccccc2)c(=O)[nH]c1=O	none (no result: ClpP mod)
O=C(O)c1ccc(Cn2ccc3ccccc32)o1	none
Cc1ccc(CNC(=O)c2cc3c(=O)n4ccccc4nc3n(Cc3ccco3)c2=N)cc1	DT40 TDP1 CPT 13µM, DT40 TDP1 no CPT 15µM, IL1B secr inh -94
CSc1cccc(NS(=O)(=O)c2cn(C)c(C)n2)c1	DT40 TDP1 no CPT inconclusive (no result: D3 antag, IL1B secr inh)
Cn1c(SCC(=O)N2CCCc3ccccc32)nnc1-c1c[nH]c2ccccc12	D3 antag inconclusive, DT40 TDP1 no CPT inconclusive
Nc1c(S(=O)(=O)c2ccccc2)c2nc3ccccc3nc2n1CCN1CCOCC1	DT40 TDP1 no CPT inconclusive
COc1ccccc1/C=C/C(=O)c1ccc(NC(C)=O)cc1	DT40 TDP1 CPT inconclusive, DT40 TDP1 no CPT 15µM, IL1B secr inh -107
Cc1cc(NC(=O)c2cnc3c(-c4ccccc4)c(C)nn3c2C)ccc1Br	DT40 TDP1 CPT inconclusive, DRD3 agonist 34, DT40 TDP1 no CPT inconclusive (no result: D3 antag, IL1B secr inh)
CC1CC(C)CN(S(=O)(=O)c2ccc(NC(=O)CN3CCCCCC3)cc2)C1 (stereo not given)	DT40 TDP1 CPT 16.4µM, DT40 TDP1 no CPT 20.6µM, IL1B secr inh -53.4
COc1ccc2c(COC(=O)c3ccc(C)c(S(=O)(=O)N4CCOCC4)c3)cc(=O)oc2c1	DT40 TDP1 CPT inconclusive, ClpP mod 25µM, DT40 TDP1 no CPT 16µM
CCOC(=O)C1=C(C)NC(C)=C(C(=O)OCC)C1c1ccc(C)o1	DT40 TDP1 CPT inconclusive, DT40 TDP1 no CPT inconclusive
Cc1nc2c(-c3ccccc3)c(C)nn2c(C)c1CCC(=O)NCc1ccccc1	DT40 TDP1 no CPT inconclusive (no result: D3 antag, IL1B secr inh)
COc1ccc2[nH]c(C(=O)NCCCn3ccnc3)cc2c1	none
Cc1cccc(OCCCCNCc2ccccc2)c1	D3 antag inconclusive, DT40 TDP1 no CPT inconclusive, IL1B secr inh -72 (no result: ClpP mod)
COc1ccccc1Nc1ncnc2nc[nH]c12	none
CCN1CCN(c2ccc(NC(=O)CCc3c(C)nc4c(-c5ccccc5)c(C)nn4c3C)cc2)CC1	DT40 TDP1 CPT inconclusive, DT40 TDP1 no CPT 16µM, IL1B secr inh -62
O=C1C2=C(Nc3ccccc3SC2c2c(F)cccc2Cl)c2ccccc21 (stereo not given)	DT40 TDP1 CPT 15µM, DT40 TDP1 no CPT inconclusive (no result: D3 antag, IL1B secr inh)
